Experimental data as given in PubChem BioAssay.
Activity calls are given as the source filed them. Unless noted, how the calls were made is not given here.

Experiments:
[1] = compounds binding Alexa647 anti-His antibody – biochemical, small-molecule microarray, 635 nm fluorescence, artefact control for SMM control protein annotation, primary screen (AID 1128); details: higher = more signal;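 further: score merges feature fluorescence with signal-to-noise for each printed compound spot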
[2] = test system: Human papillomavirus type 1a E7 protein (residues 1-88); assay: HPV1a E7 small-molecule binders, primary screen, biochemical, small-molecule microarray, residues 1-88, 635 nm (AID 1129); details: small-molecule microarray binding, fluorescence 635 nm; higher = more signal
[3] = target: Focal adhesion kinase 1 (Homo sapiens) (UniProt Q05397); assay: PTK2 protein binding on printed compound slides – biochemical, small-molecule microarray, 635/667 nm fluorescence, BSA, DTT, primary screen (AID 1130); details: 635 nm fluorescence, higher = more signal;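 further: composite of spot emission at 667 nm and signal to noise over triplicate slides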
Focal adhesion kinase 1 (Homo sapiens), sequence (Q05397 whole entry, looked up): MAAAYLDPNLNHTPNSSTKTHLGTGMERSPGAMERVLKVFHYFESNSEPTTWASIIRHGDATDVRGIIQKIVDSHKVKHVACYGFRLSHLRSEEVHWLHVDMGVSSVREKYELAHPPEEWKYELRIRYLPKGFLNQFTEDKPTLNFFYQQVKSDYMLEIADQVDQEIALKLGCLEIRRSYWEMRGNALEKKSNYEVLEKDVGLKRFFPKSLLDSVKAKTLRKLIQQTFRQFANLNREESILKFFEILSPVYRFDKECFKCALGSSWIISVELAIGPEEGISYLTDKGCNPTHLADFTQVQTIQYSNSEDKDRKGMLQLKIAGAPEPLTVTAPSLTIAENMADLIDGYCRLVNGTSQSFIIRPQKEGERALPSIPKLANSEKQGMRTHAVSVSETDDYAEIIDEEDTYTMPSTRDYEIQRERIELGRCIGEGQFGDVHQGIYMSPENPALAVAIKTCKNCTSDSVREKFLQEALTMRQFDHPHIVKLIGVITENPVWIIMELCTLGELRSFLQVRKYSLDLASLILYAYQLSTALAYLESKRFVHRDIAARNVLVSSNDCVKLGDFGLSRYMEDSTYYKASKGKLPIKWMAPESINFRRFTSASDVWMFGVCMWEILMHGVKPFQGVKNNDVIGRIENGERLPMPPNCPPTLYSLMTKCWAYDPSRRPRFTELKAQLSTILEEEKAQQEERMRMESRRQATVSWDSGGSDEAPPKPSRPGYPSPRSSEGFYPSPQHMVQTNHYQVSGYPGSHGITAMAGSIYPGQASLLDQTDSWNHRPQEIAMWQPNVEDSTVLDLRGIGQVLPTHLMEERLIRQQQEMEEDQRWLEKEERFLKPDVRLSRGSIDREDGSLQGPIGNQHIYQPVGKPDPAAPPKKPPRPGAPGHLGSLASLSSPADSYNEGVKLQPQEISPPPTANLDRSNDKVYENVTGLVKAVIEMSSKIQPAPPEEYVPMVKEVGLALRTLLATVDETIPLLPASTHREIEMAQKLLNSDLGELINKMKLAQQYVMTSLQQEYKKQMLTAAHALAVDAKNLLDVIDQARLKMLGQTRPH

[4] = test system: Fibrinogen (Alexa647-labelled); assay: Alexa647-fibrinogen binding to printed small molecules – biochemical, small-molecule microarray, 635/667 nm fluorescence, artefact control for SMM control-protein annotation, profiling panel (AID 1131); details: fibrinogen-A647 binding fluorescence, higher = more signal;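 further: z-score merges 667 nm fluorescence with per-spot signal-to-noise over triplicate slides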
[5] = target: Follistatin (Homo sapiens) (UniProt P19883); assay: FST protein binding to printed compounds – biochemical, small-molecule microarray, 635/667 nm fluorescence, primary screen (AID 1132); details: 635 nm fluorescence, higher = more signal
Follistatin (Homo sapiens), sequence (P19883 whole entry, looked up): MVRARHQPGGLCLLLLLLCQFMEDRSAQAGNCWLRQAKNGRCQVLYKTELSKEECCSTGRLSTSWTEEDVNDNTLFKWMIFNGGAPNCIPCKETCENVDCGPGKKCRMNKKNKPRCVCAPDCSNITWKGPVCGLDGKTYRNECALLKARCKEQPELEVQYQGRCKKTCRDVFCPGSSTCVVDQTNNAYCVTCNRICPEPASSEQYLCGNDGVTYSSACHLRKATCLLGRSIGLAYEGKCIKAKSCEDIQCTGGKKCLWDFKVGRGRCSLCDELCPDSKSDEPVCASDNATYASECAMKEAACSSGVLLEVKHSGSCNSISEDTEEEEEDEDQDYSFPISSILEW

[6] = target: Fibroblast growth factor 2 (Homo sapiens) (UniProt P09038); assay: basic fibroblast growth factor binding to printed compounds – biochemical, small-molecule microarray, 635/667 nm fluorescence, primary screen (AID 1133); details: FGF2, fluorescence 635/667, higher = more signal
Fibroblast growth factor 2 (Homo sapiens), sequence (P09038 whole entry, looked up): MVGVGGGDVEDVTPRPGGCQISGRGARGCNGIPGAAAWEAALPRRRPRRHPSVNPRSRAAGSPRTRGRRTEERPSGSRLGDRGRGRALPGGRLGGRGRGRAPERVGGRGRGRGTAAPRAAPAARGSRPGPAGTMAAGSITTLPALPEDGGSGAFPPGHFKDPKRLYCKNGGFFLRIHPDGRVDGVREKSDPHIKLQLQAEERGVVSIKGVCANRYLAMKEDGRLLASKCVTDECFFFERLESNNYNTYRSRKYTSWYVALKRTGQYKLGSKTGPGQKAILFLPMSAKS

[7] = JC-1 mitochondrial potential readout, lung cancer cells – cell-based, A549, JC-1 fluorescence, basal, 24 h, 100 nL, profiling panel (AID 1138); details: higher = more signal;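 further: A549 lung adenocarcinoma cells under basal conditions with no added stimulus; test concentration not given here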
Lefty1 = Lefty1 protein binding to printed compounds – biochemical, small-molecule microarray, 635/667 nm fluorescence, primary screen (AID 1139); details: fluorescence 635/667, higher = more signal
[8] = test system: wheat germ agglutinin (Triticum aestivum), Alexa647-labelled; assay: Alexa647-WGA lectin binding to printed small molecules – biochemical, small-molecule microarray, 635/667 nm fluorescence, artefact control for SMM control-protein annotation, profiling panel (AID 1140); details: WGA-A647 binding, 635 nm fluorescence, higher = more signal;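 further: score merges 667 nm feature emission with signal to noise over triplicate slides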
[9] = target: Luciferin 4-monooxygenase (Photinus pyralis) (UniProt P08659); assay: inhibition of purified Photinus pyralis luciferase – biochemical, luminescence, purified enzyme, 2006 set, primary screen (AID 1141); details: purified firefly luciferase, SteadyGlo luminescence, 30 min; higher = more signal, called active from +8 up or from −8 down;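 further: cell-free assay with purified firefly luciferase at 100 ng per well in PBS; test concentration not given here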
Luciferin 4-monooxygenase (Photinus pyralis), sequence (P08659 whole entry, looked up): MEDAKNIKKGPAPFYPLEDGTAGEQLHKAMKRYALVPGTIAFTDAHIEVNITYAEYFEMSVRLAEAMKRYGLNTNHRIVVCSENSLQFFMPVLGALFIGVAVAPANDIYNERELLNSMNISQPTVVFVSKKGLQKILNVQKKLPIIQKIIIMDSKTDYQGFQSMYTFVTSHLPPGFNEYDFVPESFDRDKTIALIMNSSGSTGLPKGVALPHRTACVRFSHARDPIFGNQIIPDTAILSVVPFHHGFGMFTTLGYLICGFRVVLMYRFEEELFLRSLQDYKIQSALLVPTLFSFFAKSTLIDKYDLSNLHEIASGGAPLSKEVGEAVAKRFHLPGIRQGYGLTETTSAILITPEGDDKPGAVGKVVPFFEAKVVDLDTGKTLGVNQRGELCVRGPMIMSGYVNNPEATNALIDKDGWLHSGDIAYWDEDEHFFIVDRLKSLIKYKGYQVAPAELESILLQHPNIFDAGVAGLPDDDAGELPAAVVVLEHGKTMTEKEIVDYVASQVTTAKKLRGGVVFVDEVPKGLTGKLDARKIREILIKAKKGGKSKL

[10] = test system: Wnt5a (protein binding on small-molecule microarray); assay: small molecules binding Wnt5a protein – biophysical, small-molecule microarray, 635/667 nm fluorescence, primary screen (AID 1142); details: 635 nm fluorescence, higher = more signal;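 further: fluorescence read at 667 nm with signal to noise per printed feature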
[11] = ATP-based viability of Huh7 replicon cells – cell-based, CellTiter-Glo luminescence, basal, 48 h, cytotoxicity control for HCV replication inhibitor project, primary screen (AID 1143); details: higher = more signal, called active from +8 up or from −8 down;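 further: Huh7 hepatoma cells carrying a hepatitis C replication reporter with no stimulus; test concentration not given here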
[12] = Pseudomonas biofilm growth suppression – PAO1 strain, BacTiter-Glo luminescence, LB-PBS, primary screen (AID 1144); details: P. aeruginosa PAO1 biofilm, 12 h, higher = more signal
[13] = basal CRE-LacZ reporter activity in PC12 – cell-based, unstimulated, primary screen (AID 1145); details: no forskolin, luminescence, 4.5 h, higher = more signal, called active from +8 up or from −8 down
[14] = forskolin-driven CRE-LacZ activity in PC12 – cell-based, CRE-LacZ reporter, forskolin-stimulated, primary screen (AID 1146); details: luminescence, 4.5 h, higher = more signal, called active from +8 up or from −8 down;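 further: PC12 cells with 6xCRE LacZ reporter stimulated by forskolin 10 µM; beta-galactosidase reporter signal reflecting CREB driven transcription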
[15] = target: Streptavidin (Streptomyces avidinii) (UniProt P22629); assay: compounds binding control protein streptavidin – biophysical, small-molecule microarray, 635/667 nm fluorescence, artefact control for SMM compound annotation, primary screen (AID 1147); details: higher = more signal;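 further: signal reflects streptavidin binding to arrayed compounds as a control protein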
Streptavidin (Streptomyces avidinii), sequence (P22629 whole entry, looked up): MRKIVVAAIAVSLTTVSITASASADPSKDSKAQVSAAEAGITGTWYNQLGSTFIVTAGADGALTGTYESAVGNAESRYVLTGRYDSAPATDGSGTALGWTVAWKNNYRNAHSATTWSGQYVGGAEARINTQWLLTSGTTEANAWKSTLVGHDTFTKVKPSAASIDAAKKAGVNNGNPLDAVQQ

[16] = probe aInhba binding on compound microarray – biochemical, small-molecule microarray, 635/667 nm fluorescence, primary screen (AID 1148); details: higher = more signal;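 further: score merges 667nm spot fluorescence with signal-to-noise for antibody binding to printed compounds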
Torsin-1A (Homo sapiens) [17] = target: Torsin-1A (Homo sapiens) (UniProt O14656); assay: TOR1A wild-type binding on microarray – cell lysate, small-molecule microarray, lysate, 635/667 nm, primary screen (AID 1149); details: COS7 hTOR1A-WT lysate, 635 nm fluorescence, higher = more signal
Torsin-1A (Homo sapiens), sequence (O14656 whole entry, looked up): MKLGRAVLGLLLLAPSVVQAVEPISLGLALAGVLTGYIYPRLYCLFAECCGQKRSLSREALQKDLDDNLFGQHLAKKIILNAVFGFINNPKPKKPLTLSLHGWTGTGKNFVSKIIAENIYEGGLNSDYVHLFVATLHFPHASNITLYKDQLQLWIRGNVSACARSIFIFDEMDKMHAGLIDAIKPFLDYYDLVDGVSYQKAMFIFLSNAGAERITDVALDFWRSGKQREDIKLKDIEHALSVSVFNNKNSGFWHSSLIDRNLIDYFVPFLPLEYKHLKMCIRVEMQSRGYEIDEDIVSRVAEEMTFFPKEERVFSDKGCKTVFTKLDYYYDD

Torsin-1A (Homo sapiens) [18] = target: Torsin-1A (Homo sapiens) (UniProt O14656); assay: torsin A mutant lysate binding on microarrays – cell lysate, small-molecule microarray, COS7 lysate, 635/667 nm fluorescence, primary screen (AID 1150); details: COS7 hTOR1A mutant lysate, 635 nm fluorescence, higher = more signal;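 further: score pools 667 nm emission and signal to noise measuring lysate protein binding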
[19] = test system: Sonic hedgehog protein (Shh); assay: Sonic hedgehog microarray binding compounds – biochemical, small-molecule microarray, 635/667 nm fluorescence, primary screen (AID 1151); details: 635 nm fluorescence, higher = more signal;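 further: Shh protein binding to compounds spotted on small-molecule microarray slides; score combines spot fluorescence intensity with signal-to-noise across triplicate slides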

Compound | composite z-score [1] | composite z-score [2] | composite z-score [3] | composite z-score [4] | composite z-score [5] | composite z-score [6] | z-score [7] | composite z-score (Lefty1) | composite z-score [8] | z-score [9] | composite z-score [10] | z-score [11] | z-score [12] | z-score [13] | z-score [14] | composite z-score [15] | composite z-score [16] | composite z-score (Torsin-1A (Homo sapiens) [17]) | composite z-score (Torsin-1A (Homo sapiens) [18]) | composite z-score [19]
C=C(COC)C(=O)CC[C@@H](OC(=O)c1ccccc1-c1ccccc1C(=O)O)c1ccc(CO)o1 | 1.73 | 0.339 | 0.0109 | -0.363 | 1.05 | 1.81 | -0.789 | 1.56 | -0.407 | -3.78 (inactive) | 1.24 | -7.58 (inactive) | 0.164 (inactive) | 8.29 (active) | 5.1 (inactive) | -0.517 | -0.188 | 1.67 | 0.404 | 1.91
[N-]=[N+]=Nc1ccccc1[C@H]1OC(c2ccc(OCCCO)cc2)=N[C@@]1(CCS(=O)(=O)c1ccccc1)C(=O)N1CCOCC1 | 2.83 | 1.26 | 1.32 | 1 | 1.3 | 1.73 | -0.218 | 0.225 | 1.47 | -15 (active) | 1.48 | -2.5 (inactive) | 0.385 (inactive) | 0.937 (inactive) | 0.28 (inactive) | 0.877 | 0.496 | 0.35 | 0.923 | 0.836
O=C1C[C@@](C(=O)O)(c2ccc([N+](=O)[O-])cc2)[C@@H](c2ccc(CO)cc2I)N1CC12CC3CC(CC(C3)C1)C2 | 0.829 | 1.11 | 0.365 | 0.607 | 0.348 | -0.35 | -1.1 | 0.665 | 1.03 | -0.869 (inactive) | 0.0743 | -5.39 (inactive) | -0.142 (inactive) | 0.468 (inactive) | 3.72 (inactive) | 0.975 | -0.12 | 0.663 | 0.381 | 0.617
O=C1O[C@@H](c2ccccc2)[C@@H](c2ccccc2)N2[C@@H](c3ccc(O)cc3)[C@]3(C(=O)Nc4ccc(C#CCCO)cc43)[C@@H](C(=O)N3CCCCCCC3)[C@H]12 | 2.27 | 1.24 | 0.724 | 0.952 | 1.42 | 0.94 | -0.158 | 1.26 | 1.21 | 0.0848 (inactive) | 0.409 | -0.915 (inactive) | -0.547 (inactive) | -0.114 (inactive) | -0.394 (inactive) | 1.55 | 1.46 | 1.37 | 1 | 0.887
COc1ccc(C#Cc2ccc3c(c2)[C@]2(C(=O)N3)[C@H](C(=O)N3CCc4cc(OC)c(OC)cc4C3)[C@H]3C(=O)O[C@H](c4ccccc4)[C@H](c4ccccc4)N3[C@@H]2c2ccc(OCCO)cc2)cc1 | 0.441 | 1.2 | 1.1 | 0.821 | 1.21 | 1.24 | -1.09 | 0.941 | 1.17 | -0.297 (inactive) | 0.665 | -0.763 (inactive) | -0.745 (inactive) | -0.258 (inactive) | -0.166 (inactive) | 1 | 0.136 | 0.947 | 0.488 | 1.88
C=CCN1C(=O)[C@@]2(O[C@@H](CCO)[C@H]([Si](C)(C)c3ccc(OC)cc3)[C@H]2C)c2cc(N3C(=O)COc4ccccc43)ccc21 | 1.52 | 1.02 | 0.346 | 0.578 | 0.25 | 0.27 | -0.839 | 0.0865 | 0.577 | -0.401 (inactive) | 0.564 | -7.99 (inactive) | 0.798 (inactive) | 26 (active) | -4.06 (inactive) | 0.83 | -0.101 | -0.048 | -0.0358 | 0.531
CCOC(=O)C[C@H]1[C@H](OC(=O)c2cc3ccccc3oc2=O)[C@@H](NC(=O)c2ccc3ccccc3c2)c2cc(OCCCO)ccc2N1C(=O)c1ccccc1 | 0.138 | 1.2 | 0.482 | 0.414 | 1.08 | 0.512 | -0.59 | 1.09 | 0.357 | 0.151 (inactive) | 0.406 | -3.04 (inactive) | 1.4 (inactive) | 9.27 (active) | 0.368 (inactive) | 0.976 | -0.0405 | 1.14 | 1.11 | 1.54
O=C(CS)NCCCCCCNC(=O)[C@H]1C[C@H]2C(=O)N3CCC[C@H]3C(=O)N2[C@H]1c1ccc(O)cc1 | 1.81 | 0.828 | 0.163 | 0.702 | 1.37 | 1.34 | -0.708 | 1.16 | 0.681 | 0.102 (inactive) | -0.161 | -0.514 (inactive) | -0.256 (inactive) | 0.675 (inactive) | 0.465 (inactive) | -0.322 | -0.05 | 0.624 | 0.947 | 1.8
C=CCN1C(=O)[C@@]2(O[C@@H](CCO)[C@H]([Si](C)(C)c3ccc(OC)cc3)[C@H]2C)c2cc(NC(C)=O)ccc21 | 1.48 | 1.21 | 0.0016 | 0.818 | 1.34 | 1.45 | 0.921 | 1.22 | 0.948 | -0.301 (inactive) | 0.303 | -4.72 (inactive) | 0.445 (inactive) | 7.68 (inactive) | 0.766 (inactive) | -0.0236 | 0.0982 | 0.31 | 0.364 | 1.85
[N-]=[N+]=Nc1ccccc1[C@@H]1OC(c2ccc(OCCCO)cc2)=N[C@]1(CCS(=O)(=O)c1ccccc1)C(=O)O | 1.12 | 1.22 | 0.688 | 1.03 | 1.25 | 0.933 | -1.83 | 0.874 | 0.867 | -15.1 (active) | 0.301 | -0.781 (inactive) | 1.08 (inactive) | 0.0594 (inactive) | -0.0642 (inactive) | 1.04 | 0.0559 | 0.164 | 0.719 | 0.848
